# Measured values published in PubChem BioAssay AID1572 (National Center for Advancing Translational Sciences (NCATS), 2009).
# Records with an inconclusive call do not appear. Activity calls are given as the source filed them. Calls follow the shape of the dose curve; as a rule, active = well fitted curve in either direction with a large enough effect; inconclusive = small, poorly fitted or top-dose-only effect; inactive = flat fitted curve, though single readings scatter.
# Assay: Total Fluorescence Confirmation Counterscreen for Inhibitors of the Interaction of Thyroid Hormone Receptor and Steroid Receptor Coregulator 2
# Conditions: Texas Red total fluorescence, TRbeta/SRC2 FP artifact counterscreen; series mostly up to 92.2 µM
# Text: NIH Molecular Libraries Probe Production Network [MLPCN] NIH Chemical Genomics Center [NCGC] MLPCN Grant: DK058080 Assay Provider: R. Kip Guy, St. Jude Children's Research Hospital NCGC Assay Overview: Thyroid receptor (TR) regulates many homeostatic processes including basal metabolism, cardiovascular function, body weight, and lipid trafficking. TR modulators are potential therapeutics for obesity and hyperlipidemias but current thyroid analogs have undesirable side effects, particularly cardiac stimulation. To identify inhibitors that specifically prevent the interaction of TR with the steroid receptor coregulator 2 (SRC2), a fluorescence polarization assay was screened. This assay detects interaction of the ligand-binding domain of human TRbeta with a Texas Red labeled SRC2 peptide, corresponding to a 20 amino acid region of the nuclear receptor interaction domain (Arnold et al., 2006). Total fluorescence (555 nm excitation and 632 nm emission) was measured to identify potential fluorescent and light absorbing compounds. Such compounds may be artifacts that interfere with the fluorescence polarization assay. This assay is a confirmation assay for AID 1479. Arnold, L. A.; Estebanez-Perpina, E.; Togashi, M.; Shelat, A.; Ocasio, C. A.; McReynolds, A. C.; Nguyen, P.; Baxter, J. D.; Fletterick, R. J.; Webb, P.; Guy, R. K. A high-throughput screening method to identify small molecule inhibitors of thyroid hormone receptor coactivator binding. Sci STKE 2006, p 13.
# NCGC Assay Protocol Summary: For screening, 5 uL/well 0.6 uM TRbeta and 20 nM SRC2 Texas Red in protein buffer (20mM Tris hydrochloride, 100mM NaCl, 10% glycerol, 1mM EDTA, 0.01% NP-40, 1mM DTT, 1uM T3 and 5% DMSO) was dispensed into black solid 1536-well plates (Grenier) using a solenoid-based dispenser. Following transfer of 23 nL compound or DMSO vehicle by a pin tool, the plates were centrifuged 15 s at 1000 RPM and incubated 5 hr at ambient temperature. The plates were read by an Envision (Perkin Elmer) to detect fluorescence polarization of SRC2 Texas Red (555 nm excitation and 632 nm emission). Data were normalized to unbound (all components except TRbeta) and bound SRC2 Texas Red controls. Total fluorescence (TF) was calculated as follows: TF = S + 2P where S and P are fluorescence readings in the parallel and perpendicular channels, respectively. In this assay, we provide % activity data for each concentration as well as potencies for the active compounds.
row,SMILES,outcome
1,CCCCCn1c(N)c(C(=O)NCc2cccs2)c2nc3ccccc3nc21,inactive
2,CN1CC[C@@]2(C)c3cc(O)ccc3N(C)C2O1 (stereo partly specified),inactive
3,COP(=S)(OC)Oc1ccc([N+](=O)[O-])cc1,inactive
4,Cc1[nH]n(-c2ccccc2)c(=O)c1C(c1ccc([N+](=O)[O-])cc1)c1c(C)[nH]n(-c2ccccc2)c1=O,inactive
5,O=C(O)CC1OCC=C2CN3CCC45C6=CC(=O)C(=O)C([N+](=O)[O-])=C6NC4C1C2CC35 (stereo unspecified),inactive
6,CCn1nc(-c2cccs2)nc2c(=O)n(C)c(=O)nc1-2,inactive
